Results from PubChem BioAssay (Tox21).
Values without a mark were called inactive. Results filed as inconclusive are left out. Entries that show only a call come without a potency. Active and inactive are the calls of the source. Unless noted, calls come from the whole dose curve; as a rule, active = well fitted curve in the direction sought with a large enough effect in the repeat runs; inconclusive = weak or mixed curves; inactive = no such curve, though single readings can be large; an effect the other way counts as inactive or inconclusive.

What was measured:
[1] = qHTS assay for identifying genotoxic compounds that show differential cytotoxicity against isogenic chicken DT40 cell lines with known DNA damage response pathways - wild type cell line (AID 743012); note: nearly all actives have a fitted effect of over 60% in size
How it was run: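 Cells (DT40 wild type, 300/well) are treated with DMSO-dissolved compounds after a ~0.5 h pre-incubation and kept 40 h at 37 C/5% CO2. Viability is then measured by CellTiter-Glo luminescence following 30 min at room temperature.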

[2] = qHTS assay for identifying genotoxic compounds that show differential cytotoxicity against isogenic chicken DT40 cell lines with known DNA damage response pathways - Rad54/Ku70 mutant cell line (AID 743015); note: nearly all actives have a fitted effect of over 60% in size; note: potency is the fitted concentration of half-maximal effect
[3] = qHTS assay to identify small molecule antagonists of the androgen receptor (AR) signaling pathway - cell viability counter screen (AID 743033; note: nearly all actives have a fitted effect of over 45% in size)
[4] = qHTS assay to identify small molecule antagonists of the androgen receptor (AR) signaling pathway using the MDA cell line - cell viability counter screen (AID 743041; note: nearly all actives have a fitted effect of over 45% in size)
How it was run: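 Same-well cytotoxicity was assessed by CellTiter-Fluor in MDA-kb2 AR-luc cells after 16 h of compound treatment under R1881 agonism.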

[5] = qHTS assay to identify small molecule antagonists of the thyroid receptor (TR) signaling pathway - cell viability counter screen (AID 743064); note: nearly all actives have a fitted effect of over 50% in size
How it was run: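 Fluorescence from CellTiter-Fluor, added after 23.5 h exposure at 37 °C, reported viability of GH3.TRE-Luc cells co-treated with compound and 1 nM T3. Measured in the same wells as the luciferase TR readout.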

[6] = qHTS assay to identify small molecule antagonists of the thyroid receptor (TR) signaling pathway (AID 743065); note: series mostly up to about 70 µM; nearly all actives have a fitted effect of over 55% in size
How it was run: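 GH3.TRE-Luc rat pituitary cells (two TREs driving luciferase) were dosed with compound, then stimulated with 1 nM T3 (final) for 23.5 h at 37 C. ONE-Glo luminescence was the read-out, with CellTiter-Fluor fluorescence as the cytotoxicity counter-screen.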

[7] = tested on: thyroid hormone receptor (rat, GH3 cells); assay: qHTS assay to identify small molecule agonists of the thyroid receptor (TR) signaling pathway (AID 743066; calls by dose curve)
[8] = target: Estrogen receptor (Homo sapiens) (UniProt P03372); assay: qHTS assay to identify small molecule antagonists of the estrogen receptor alpha (ER-alpha) signaling pathway (AID 743069; active = well fitted curve in the direction sought with a large enough effect in the signal ratio in the repeat runs, not every such curve was filed as active; the % refers to the signal ratio)
How it was run: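 Reporter cells (ER-alpha-bla, HEK293 background) are conditioned overnight in stripped-serum medium (2% charcoal-stripped FBS). Compound and 17beta-estradiol exposure runs 18 hr at 37C, 5% CO2.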

[9] = qHTS assay to identify small molecule antagonists of the estrogen receptor alpha (ER-alpha) signaling pathway - cell viability counter screen (AID 743074; calls by dose curve;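 note: HEK293 cells carrying ER-alpha-UAS-bla reporter stimulated with 17beta-estradiol; nearly all actives have a fitted effect of over 45% in size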)
[10] = target: Estrogen receptor (Homo sapiens) (UniProt P03372); assay: qHTS assay to identify small molecule agonists of the estrogen receptor alpha (ER-alpha) signaling pathway (AID 743075; calls by dose curve;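 note: HEK293 GripTite cells with ER-alpha and UAS-driven beta-lactamase reporter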)
[11] = target: Estrogen receptor (Homo sapiens) (UniProt P03372); assay: qHTS assay to identify small molecule agonists of the estrogen receptor alpha (ER-alpha) signaling pathway using the BG1 cell line (AID 743079); note: nearly all actives have a fitted effect of over 20% in size
Aromatase (Homo sapiens) = Aromatase (Homo sapiens) (UniProt P11511); assay: qHTS assay to identify aromatase inhibitors (AID 743083); note: series mostly up to about 70 µM; nearly all actives have a fitted effect of over 55% in size
[12] = qHTS assay to identify small molecule antagonists of the glucocorticoid receptor (GR) signaling pathway - cell viability counter screen (AID 720693); note: nearly all actives have a fitted effect of over 55% in size
[13] = qHTS assay for identifying genotoxic compounds that show differential cytotoxicity against isogenic chicken DT40 cell lines with known DNA damage response pathways - Rev3 mutant cell line (AID 743014); note: nearly all actives have a fitted effect of over 55% in size; note: potency is the fitted concentration of half-maximal effect
[14] = qHTS assay to identify small molecule antagonists of the estrogen receptor alpha (ER-alpha) signaling pathway using the BG1 cell line (AID 743080; calls by dose curve;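 note: BG1 cells stimulated with 17beta-estradiol alongside compound; series mostly up to about 70 µM; nearly all actives have a fitted effect of over 25% in size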)
How it was run: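 Readout is ONE-Glo luminescence, taken 30 min at room temperature after reagent addition, preceded by a CellTiter-Fluor viability read; BG1-Luc-4E2 cells had received compound and 17beta-estradiol for 21.5 h at 37 C.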

[15] = qHTS assay to identify small molecule antagonists of the estrogen receptor alpha (ER-alpha) signaling pathway using the BG1 cell line - cell viability counter screen (AID 743081);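 note: compound given together with 17beta-estradiol as the ER stimulus; series mostly up to about 70 µM; nearly all actives have a fitted effect of over 45% in size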
[16] = target: Androgen receptor (Homo sapiens) (UniProt P10275); assay: qHTS assay to identify small molecule antagonists of the androgen receptor (AR) signaling pathway (AID 743035; active = well fitted inhibition curve with a large enough effect in the signal ratio in the repeat runs, not every such curve was filed as active; the % refers to the signal ratio)
How it was run: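 Antagonism is scored as loss of R1881-driven beta-lactamase reporter expression in HEK293 cells carrying the reporter under a UAS element, after 16 h co-treatment at 37C and a 2 h room-temperature FRET substrate read.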

[17] = target: Androgen receptor (Homo sapiens) (UniProt P10275); assay: qHTS assay to identify small molecule agonists of the androgen receptor (AR) signaling pathway (AID 743036; active = well fitted activation curve with a large enough effect in the signal ratio in the repeat runs, with a control signal flat, not every such curve was filed as active; the % refers to the signal ratio)
How it was run: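 Fluorescence from a beta-lactamase FRET substrate served as read-out in AR-UAS-bla GripTite HEK293 cells. Cells were treated with DMSO-dissolved compounds for 16 h at 37C, then with LiveBLAzer B/G substrate for 2 h at room temperature.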

[18] = target: Androgen receptor (Homo sapiens) (UniProt P10275); assay: qHTS assay to identify small molecule agonists of the androgen receptor (AR) signaling pathway using the MDA cell line (AID 743040; note: nearly all actives have a fitted effect of over 20% in size)
How it was run: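 Human breast carcinoma MDA-kb2 reporter cells (MMTV-luc, AR/GR elements) were treated for 16 h at 37C in 0% CO2 following a 5 h settling period. Signal was quantified by ONE-Glo luminescence.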

[19] = target: Androgen receptor (Homo sapiens) (UniProt P10275); assay: qHTS assay to identify small molecule antagonists of the androgen receptor (AR) signaling pathway using the MDA cell line (AID 743042; note: nearly all actives have a fitted effect of over 55% in size)
How it was run: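 MDA-kb2 breast carcinoma cells carrying MMTV-luciferase (AR/GR responsive) were co-treated with compounds and the agonist R1881 for 16 h at 37C. Inhibition read as ONE-Glo luminescence; CellTiter-Fluor fluorescence measured in parallel for cytotoxicity.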

Chain of Androgen receptor (Homo sapiens) (P10275 whole entry, looked up): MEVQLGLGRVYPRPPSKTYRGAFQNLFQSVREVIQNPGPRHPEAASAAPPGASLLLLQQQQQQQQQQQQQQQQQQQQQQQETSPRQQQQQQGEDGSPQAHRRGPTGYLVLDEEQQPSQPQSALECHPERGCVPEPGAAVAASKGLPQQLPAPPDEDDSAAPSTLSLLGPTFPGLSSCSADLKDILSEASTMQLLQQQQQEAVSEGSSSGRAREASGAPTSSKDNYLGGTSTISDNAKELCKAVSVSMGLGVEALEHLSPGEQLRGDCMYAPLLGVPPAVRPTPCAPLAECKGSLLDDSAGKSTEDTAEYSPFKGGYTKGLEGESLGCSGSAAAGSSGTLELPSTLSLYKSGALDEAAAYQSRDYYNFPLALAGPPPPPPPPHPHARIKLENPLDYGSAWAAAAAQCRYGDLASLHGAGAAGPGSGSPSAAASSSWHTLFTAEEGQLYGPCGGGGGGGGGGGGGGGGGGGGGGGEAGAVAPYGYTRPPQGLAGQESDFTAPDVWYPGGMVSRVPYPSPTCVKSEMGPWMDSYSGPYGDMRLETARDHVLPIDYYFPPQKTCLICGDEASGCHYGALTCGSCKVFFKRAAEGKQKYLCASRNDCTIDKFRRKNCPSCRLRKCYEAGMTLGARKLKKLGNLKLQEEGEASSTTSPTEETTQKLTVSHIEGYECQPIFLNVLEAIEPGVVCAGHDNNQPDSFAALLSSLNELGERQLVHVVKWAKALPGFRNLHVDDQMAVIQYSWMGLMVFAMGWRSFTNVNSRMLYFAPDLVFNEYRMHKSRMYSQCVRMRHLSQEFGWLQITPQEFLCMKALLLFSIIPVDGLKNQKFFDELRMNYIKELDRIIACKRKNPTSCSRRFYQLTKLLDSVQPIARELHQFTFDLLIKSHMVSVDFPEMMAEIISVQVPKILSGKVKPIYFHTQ
Chain of Estrogen receptor (Homo sapiens) (P03372 whole entry, looked up): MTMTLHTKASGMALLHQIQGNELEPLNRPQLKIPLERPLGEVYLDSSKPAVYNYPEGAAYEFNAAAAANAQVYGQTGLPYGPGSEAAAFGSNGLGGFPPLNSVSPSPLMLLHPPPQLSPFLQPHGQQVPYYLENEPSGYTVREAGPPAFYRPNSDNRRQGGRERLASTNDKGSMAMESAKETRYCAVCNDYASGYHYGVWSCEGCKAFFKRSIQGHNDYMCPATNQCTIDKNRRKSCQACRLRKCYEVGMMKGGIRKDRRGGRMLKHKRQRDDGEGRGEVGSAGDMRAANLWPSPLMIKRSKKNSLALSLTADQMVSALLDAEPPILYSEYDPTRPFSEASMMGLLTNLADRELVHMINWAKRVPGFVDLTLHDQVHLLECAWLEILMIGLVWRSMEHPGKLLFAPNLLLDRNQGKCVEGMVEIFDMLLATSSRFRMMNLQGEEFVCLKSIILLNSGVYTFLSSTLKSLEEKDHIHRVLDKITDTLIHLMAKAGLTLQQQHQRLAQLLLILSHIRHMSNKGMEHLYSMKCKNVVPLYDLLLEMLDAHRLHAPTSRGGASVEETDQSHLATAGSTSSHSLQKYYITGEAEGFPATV
Chain of Aromatase (Homo sapiens) (P11511 whole entry, looked up): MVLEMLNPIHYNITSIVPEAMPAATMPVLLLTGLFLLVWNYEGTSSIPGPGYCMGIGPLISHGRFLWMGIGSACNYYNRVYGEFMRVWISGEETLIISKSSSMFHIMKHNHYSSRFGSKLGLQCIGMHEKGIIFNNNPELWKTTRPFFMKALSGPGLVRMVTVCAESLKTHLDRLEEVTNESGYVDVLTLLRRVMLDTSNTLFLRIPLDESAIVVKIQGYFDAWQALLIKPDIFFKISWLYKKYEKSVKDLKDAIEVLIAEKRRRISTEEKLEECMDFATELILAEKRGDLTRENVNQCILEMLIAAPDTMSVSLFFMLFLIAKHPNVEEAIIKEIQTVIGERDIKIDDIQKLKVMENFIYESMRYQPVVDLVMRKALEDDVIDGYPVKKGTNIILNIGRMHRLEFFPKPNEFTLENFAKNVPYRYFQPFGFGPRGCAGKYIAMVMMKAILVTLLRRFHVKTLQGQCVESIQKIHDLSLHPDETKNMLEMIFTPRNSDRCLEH

Row | SMILES | Potency [1] | Potency [2] | outcome [3] | outcome [4] | Potency [5] | Potency [6] | Potency [7] | Potency [8] | Potency [9] | Potency [10] | Potency [11] | outcome (Aromatase (Homo sapiens)) | Potency [12] | Potency [13] | outcome [14] | outcome [15] | Potency [16] | outcome [17] | outcome [18] | outcome [19]
1 | Cc1cc(O)c2c(c1)C(=O)c1cccc(O)c1C2=O | inactive | 26.7 µM (active) | inactive | inactive | inactive | inactive | inactive | inactive | inactive | inactive | inactive | inactive |  |  |  |  |  |  |  | 
2 | COC(/C=C(\C)CCC=C(C)C)OC |  | inactive | inactive |  | inactive | inactive | inactive | inactive | inactive | inactive | inactive | inactive | inactive | inactive | inactive | inactive |  |  |  | 
3 | C[C@H]1O[C@H](O[C@H]2[C@H](O)[C@@H](O)[C@@H](O[C@H]3[C@H](O)[C@@H](O)[C@H](O)O[C@@H]3CO)O[C@@H]2CO)[C@H](O)[C@@H](O)[C@@H]1N[C@H]1C=C(CO)[C@@H](O)[C@H](O)[C@H]1O | inactive | inactive | inactive | inactive | inactive | inactive | inactive |  | inactive |  |  | inactive |  | inactive |  | inactive |  |  |  | 
4 | C=CCOC(=O)c1ccc(C(=O)OCC=C)c(C(=O)OCC=C)c1 |  |  | inactive | inactive | inactive | inactive | inactive | inactive |  | inactive | inactive | inactive | inactive |  |  | inactive |  |  |  | 
5 | C[C@@H]1C[C@H]2[C@@H]3C[C@H](F)C4=CC(=O)C=C[C@]4(C)[C@@]3(F)[C@@H](O)C[C@]2(C)[C@@]1(O)C(=O)CO |  |  |  | inactive | inactive | inactive | inactive |  | inactive |  |  | inactive | inactive |  |  | inactive |  |  |  | 
6 | CCCCC(CC)C(=O)OC(C)C (stereo not given) | inactive |  | inactive | inactive | inactive | inactive | inactive |  | inactive |  |  | inactive |  | inactive |  | inactive |  |  |  | 
7 | CCOc1ccc(NC(=O)OC(C)C)cc1OCC |  |  | inactive | inactive | inactive | inactive | inactive |  | inactive |  |  | inactive | inactive | 61.1 µM (active) |  | inactive |  |  |  | 
8 | CCOC(=O)OCC/C(SC(=O)OCC)=C(\C)N(C=O)Cc1cnc(C)nc1N | inactive | inactive | inactive | inactive | inactive | inactive | inactive |  |  |  |  | inactive |  | inactive |  |  |  |  |  | 
9 | CO/N=C(/C(=O)N[C@@H]1C(=O)N2C(C(=O)O)=C(Cn3nnc(C)n3)CS[C@H]12)c1csc(N)n1 |  | inactive | inactive | inactive | inactive | inactive | inactive |  |  |  |  |  | inactive | inactive |  | inactive |  |  |  | 
10 | O=C(O)c1c(Cl)ccc(Cl)c1Cl |  | inactive | inactive | inactive | inactive | inactive |  | inactive | inactive | inactive | inactive | inactive | inactive | inactive |  | inactive |  |  |  | 
11 | CCCCOC(=O)C(C)OC(=O)CCC (stereo not given) |  | inactive | inactive | inactive | inactive | inactive | inactive | inactive | inactive | inactive | inactive | inactive | inactive | inactive | inactive | inactive |  |  |  | 
12 | CCN(Cc1cccc(S(=O)(=O)O)c1)c1ccccc1 |  |  | inactive | inactive | inactive | inactive | inactive | inactive | inactive | inactive | inactive | inactive | inactive |  | inactive | inactive |  |  |  | 
13 | CC(C)COC(=O)COc1ccc(Cl)cc1Cl |  |  | inactive | inactive | inactive | inactive | inactive |  | inactive |  |  | inactive | inactive |  |  | inactive | inactive | inactive | inactive | inactive
14 | NC(=O)C1(N2CCCCC2)CCN(CCCC(=O)c2ccc(F)cc2)CC1 |  |  | inactive | inactive | inactive |  | inactive | inactive | inactive | inactive | inactive | inactive | inactive |  | inactive | inactive |  |  |  | 
15 | CCCCCC1CCCC(=O)O1 (stereo not given) |  | inactive | inactive | inactive |  | inactive | inactive |  | inactive |  |  | inactive | inactive | inactive |  | inactive |  |  |  | 
